Screening results (PubChem)
Compounds with a hit are over-represented: about 0.65% of the library has one in this group of screens.
BJeLR viability = kills HRASV12-expressing BJeLR cells | BJeLR (HRASV12) viability, CellTiter-Glo ATP luminescence, 48 h | inhibition, % (no concentration beside the values) | 0.17% of 300,000 active | AID 1554; in the data active = inhibition above about 50%
ugtP null kill = growth inhibition of S. aureus ugtP deletion strain. 0.54% of 330,000 active. S. aureus RN4220 ugtP deletion, OD600 growth, 16 h. growth inhibition, % (concentration not given with the values). AID 1259309; in the data active = growth inhibition above about 68%;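 also: plate controls were untreated wells for no effect and antibiotic for full effect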
RN4220 kill = S. aureus RN4220 growth inhibition | OD600, 16 h | inhibition, % (test concentration not listed) | AID 1259311 | 0.33% of 330,000 active; in the data active = inhibition above about 85%;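 also: plate controls were untreated cells for no effect and reference antibiotic for full effect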
* marks the source's active call; other numbers are inactive results; . = no result given.

SMILES | BJeLR viability | ugtP null kill | RN4220 kill
COc1ccc(NC(=O)CC2(Cc3ccccc3)CCOC(C)(C)C2)cc1 (stereo not given) | 3.5 | 0.7 | 2.4
COc1ccc(NC(=O)COC(=O)C23CC4CC(CC(NC(C)=O)(C4)C2)C3)cc1S(=O)(=O)N1CCOCC1 | . | 7.0 | 0.8
O=C(Nc1ccc([N+](=O)[O-])cc1Cl)c1cc(Cl)ccc1O | . | 100.1* | 100.9*
CN(c1ccccc1)S(=O)(=O)c1ccc(NC(=O)c2ccc(-c3ccccc3)cc2)cc1 | 4.4 | -20.2 | 7.6
COc1c(N2CCN(C(=S)NC3CC4CCC3C4)C(C)C2)c(F)cc2c(=O)c(C(=O)O)cn(C3CC3)c12 (stereo not given) | -5.6 | 100.1* | 100.4*
N#CC(C#N)=C(C#N)c1ccc(Nc2ccccc2)cc1 | -3.4 | -1.7 | 1.6
CCOC(=O)C1Oc2ccccc2C(c2ccc(C)cc2)=C1C(=O)OC (stereo not given) | . | 95.4* | -0.2
ON=C(c1ccccn1)C1CC1c1ccccc1 (stereo not given) | . | -0.9 | 3.7
Cn1cc(CN2CCCC(C(=O)Nc3cccc(-c4cc5ccccc5[nH]4)c3)C2)cn1 (stereo not given) | 1.8 | . | .
CC(=O)c1ccc(NC(=S)N2CCN(C(=S)Nc3ccc(C(C)=O)cc3)C(C)C2)cc1 (stereo not given) | -14.4 | 0.2 | -0.2
Cc1ccc(O)c(NC(=O)c2cc([N+](=O)[O-])ccc2Cl)c1 | -0.2 | 1.0 | 2.6
N/C(Cc1ccc(Cl)cc1)=N\OC(=O)c1ccc2ccccc2c1 | 3.4 | -1.6 | 2.4
N#CCc1ccc(NC(=O)/C=C/c2ccc([N+](=O)[O-])o2)cc1 | 100.7* | 100.4* | 100.7*
Cc1ccc(C(=O)Nc2ncc([N+](=O)[O-])s2)cc1 | 13.4 | 92.2* | 93.2*
Cc1sc2ncnc(SCC(=O)N3c4ccccc4Sc4ccc(Cl)cc43)c2c1C | -8.3 | 5.3 | 3.6
CC(C)(C)C(=O)Nc1ccc(C(=O)NCc2cccnc2)cc1 | 2.9 | -4.8 | -21.4
O=C(Nc1cccc([N+](=O)[O-])c1)c1ccc2ccccc2c1O | 24.3 | 86.2* | 86.1*
CCOc1ccc(/C=C/[N+](=O)[O-])c2ccccc12 | 18.8 | 95.2* | 95.7*
COc1cc(C=NNC(=O)c2cc(-c3cccn3C)n[nH]2)cc(OC)c1OC | . | 90.0* | 51.2
CC(=O)Nc1ccc2[nH]c3ccccc3c2c1 | -1.9 | -6.1 | -2.1
COc1ccc(N2CCN(c3nc(=S)n(-c4ccccc4)c(C)c3C(C)=O)CC2)cc1 | 5.8 | 0.1 | 2.2
CCCCOc1ccc(CNC(=O)NS(=O)(=O)c2ccc(OCC)cc2)cc1 | 3.9 | -12.2 | 12.7
COc1cc(/C=N/NC(=O)c2cc(-c3cccn3C)n[nH]2)cc(OC)c1OC | 8.3 | . | .
C=C1CC2C3CCc4cc(OC)ccc4C3CC[C@]12C (stereo not given in full) | . | 88.6* | -10.4
O=C(Nc1cccnc1)Nc1cc(Cl)cc(Cl)c1 | -3.5 | 98.8* | 100.4*
SMILES | BJeLR viability | ugtP null kill | RN4220 kill
CCC(=NNC(=O)c1ccccc1O)c1c(C)[nH]n(-c2ccccc2)c1=O | . | 97.9* | 92.5*
CCCCCCC(=O)N1CCN(c2cc3c(cc2F)c(=O)c(C(=O)O)cn3CC)CC1 | -1.6 | . | .
CC(=NNC(=O)c1ccccc1)c1c(C)[nH]n(-c2ccccc2)c1=O | . | -6.5 | 7.5
COC/C=C/C1=CC2=CC(=O)C(C)(OC(=O)c3cnc4ccccc4n3)C(=O)C2=CN1CCCOC(C)C (stereo not given) | -10.6 | . | .
Cc1cccc(NC(=O)COc2ccc(C=Nn3cnnc3)cc2)c1 | . | 13.2 | -0.4
COc1ccc(C(=O)N/C(=C\c2ccccc2)C(=O)Nc2ccc(C(=O)NCC(=O)O)cc2)cc1 | -4.7 | 1.4 | -1.2
CCCCCCCn1c2c(c(=N)c3ccccc31)CCC2 | 15.8 | 88.7* | 25.0
Cc1cc(N/N=C/c2c(O)ccc3ccccc23)nc(-c2ccccc2O)n1 | 17.9 | . | .
CC(C)=CCc1c2c(c(O)c3c(=O)c4c(oc13)-c1cc(O)c(O)cc1OC4C=C(C)C)C=CC(C)(C)O2 (stereo not given) | 5.5 | -10.8 | 3.5
COc1ccc(N2C(=O)c3ccc(C(=O)Nc4ccccc4O)cc3C2=O)cc1 | 2.7 | 3.6 | -1.0
Cn1cc(Br)c(C(=O)NNC(=O)c2ccccc2)n1 | 4.8 | 2.6 | 23.4
NC(N)=NS(=O)(=O)c1ccc(NC(=S)NC(=O)/C=C/c2ccccc2)cc1 | -3.7 | 5.1 | 2.8
CCC(CC)C(=O)Oc1c(Sc2ccccc2[N+](=O)[O-])c(C)nn1C(C)(C)C | -0.7 | 95.6* | -6.8
Cc1onc(-c2ccccc2)c1C(=O)Nc1ncc([N+](=O)[O-])s1 | 9.8 | 82.4* | 80.3
Cc1ccc(-c2ccccc2[C@@H]2C[C@H]3CN(C)C(=O)[C@]34CCCN24)o1 | -4.4 | 5.9 | 0.8
